Screens (PubChem BioAssay)
Shown are actives, neighbours in structure and some others; about 3.5% of the full set was active somewhere.
MITF primary: MITF inhibitors, primary screen, biochemical, AlphaScreen, human; Microphthalmia-associated transcription factor (Homo sapiens), O75030; AlphaScreen MITF homodimerization, bead proximity signal; inhibition, % at 2.6 µM; 0.91% of 650,000 active; in the data active = inhibition above about 50%;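 also: 0% = vehicle wells with protein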
FBW7 activator: FBW7 E3 ligase activators, primary screen, biochemical, AlphaScreen, human | normalized activity (activation), % at 26.1 µM | AlphaScreen FBW7–phospho-cyclin E peptide binding, activator screen | F-box/WD repeat-containing protein 7 (Homo sapiens), Q969H0 | 0.13% of 650,000 active | AID 1259310, 2017; in the data active = normalized activity above about 1.9%;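 also: purified mutant Fbw7 with reduced substrate affinity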
TEAD-YAP inh: TEAD-YAP interaction inhibition, primary screen, TEAD-YAP interaction inhibitor project, luminescence, HEK-TIYL cells; 1.4% of 640,000 active; inhibition, % at 9.12 µM; AID 1259422, 2018; TEAD-Gal4/YAP UAS-luciferase luminescence; in the data active = inhibition above about 32%;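 also: 0% = median of test compound wells and 100% = reference inhibitor wells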
GPR151 activ: activators of human GPR151, primary screen, cell-based, PathHunter beta-arrestin, luminescence. AID 1508602, 2020. PathHunter beta-arrestin GPR151 cells. activation, % at 11.2 µM. 1% of 650,000 active; in the data active = activation above about 4.9%;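 also: 0% = median of compound wells and 100% = cells with positive control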
Target sequence (Q8TDV0 whole entry, looked up): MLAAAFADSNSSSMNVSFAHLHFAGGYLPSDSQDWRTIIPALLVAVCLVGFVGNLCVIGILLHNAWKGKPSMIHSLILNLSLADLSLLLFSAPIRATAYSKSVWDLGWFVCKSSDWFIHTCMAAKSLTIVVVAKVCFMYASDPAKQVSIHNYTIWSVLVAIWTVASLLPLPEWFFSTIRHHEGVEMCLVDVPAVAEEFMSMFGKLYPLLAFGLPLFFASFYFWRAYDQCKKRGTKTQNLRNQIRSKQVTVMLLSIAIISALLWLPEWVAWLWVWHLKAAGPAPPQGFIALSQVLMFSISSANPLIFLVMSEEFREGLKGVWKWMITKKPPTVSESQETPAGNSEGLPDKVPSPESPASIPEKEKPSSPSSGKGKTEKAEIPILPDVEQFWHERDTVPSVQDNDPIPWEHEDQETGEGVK
MITF inh conf: MITF inhibitors, retest of hits, confirmation, biochemical, AlphaScreen, triplicate | shares compounds with MITF primary | AlphaScreen MITF homodimerization, biotin/His-MITF beads | inhibition, % at 2.6 µM | 16% of 4,700 active;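 active = inhibition above a cutoff derived from the DMSO control wells, cut at about 28% in these data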;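 also: 0% = MITF dimer wells with DMSO only; inhibitors lower the bead chemiluminescence by keeping MITF from dimerizing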
AS interf DR: AlphaScreen optical interference compounds, dose response, counter-screen, biochemical, HTS; shares compounds with MITF primary; IC50, µM; AlphaScreen optical interference counterscreen, cell-free; 6% of 480 active; call rule not given here
AlphaScreen intf2: AlphaScreen optical interference compounds, counter-screen for MITF inhibitor project, biochemical, triplicate; shares compounds with MITF primary; 7.6% of 4,700 active; inhibition, % at 2.6 µM; LysRS AlphaScreen counterscreen, signal interference;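 active = inhibition above a cutoff derived from the DMSO control wells, cut at about 30% in these data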
The depositor's hits bear a star.

`CS(=O)(=O)/C(C#N)=C/c1cn(Cc2cnc(Cl)s2)c2ccccc12` gave MITF primary -1, FBW7 activator 0, TEAD-YAP inh 6 and GPR151 activ 0.
Cc1ccc(C(=O)Nc2c3c(nn2-c2ccccc2C)CSC3)cc1 was read as MITF primary 71*, FBW7 activator 0, TEAD-YAP inh 2, GPR151 activ 1, MITF inh conf 11 and AlphaScreen intf2 16.
CCn1c2ccccc2c2cc(CN3CCN(Cc4ccccc4Br)CC3)ccc21 was read as MITF primary 76*, FBW7 activator 0, TEAD-YAP inh 0, GPR151 activ 0, MITF inh conf 16 and AlphaScreen intf2 16.
For COCCCNc1ncnc2sc(C)c(C)c12 the results were MITF primary 68*, FBW7 activator 0, TEAD-YAP inh -6, GPR151 activ 1, MITF inh conf -3 and AlphaScreen intf2 3.
Screening Cn1c(=O)c2c(ncn2CCn2cnc3c2c(=O)n(C)c(=O)n3C)n(C)c1=O returned MITF primary 2, FBW7 activator 0, TEAD-YAP inh 1 and GPR151 activ -2.
Screening CN(C)NC1=CC(=[N+]2CCCC2)CC(C)(C)C1 returned MITF primary -10, FBW7 activator 0, TEAD-YAP inh 3 and GPR151 activ 2.
Screening COc1cccc(C(=O)N2CCN(Cc3ccc(C)cc3)CC2)c1 returned MITF primary 58*, FBW7 activator 1, TEAD-YAP inh -5, GPR151 activ 0, MITF inh conf 10 and AlphaScreen intf2 12.
For CC(C)NC(=O)C1CCN(Cc2cccc(OCc3ccccc3)c2)CC1 the results were MITF primary 57*, FBW7 activator 1, TEAD-YAP inh 5, GPR151 activ 0, MITF inh conf -10 and AlphaScreen intf2 -6.
`O=C(c1ccc(F)cc1)N1CCN(Cc2ccc(Br)cc2)CC1` gave MITF primary 62*, FBW7 activator 0, TEAD-YAP inh 12, GPR151 activ 1, MITF inh conf 7 and AlphaScreen intf2 15.
Screening FC(F)(F)c1ccccc1CN1CCN(Cc2ccccc2C(F)(F)F)CC1 returned MITF primary 70*, FBW7 activator 0, TEAD-YAP inh -6, GPR151 activ 1, MITF inh conf 4 and AlphaScreen intf2 8.
Screening Fc1ccccc1CN1CCN(Cc2ccccc2C(F)(F)F)CC1 returned MITF primary 65*, FBW7 activator 0, TEAD-YAP inh 9, GPR151 activ 0, MITF inh conf -14 and AlphaScreen intf2 -2.
For O=C(COc1ccc(F)cc1)Nc1ccc(C(=O)O)cc1 the results were MITF primary 12, FBW7 activator 0, TEAD-YAP inh -2 and GPR151 activ 0.
Screening Cc1ccccc1-c1nc2ccccc2[nH]1 returned MITF primary 24, FBW7 activator 0, TEAD-YAP inh -53 and GPR151 activ -2.
CC(=O)c1cccc(-c2cnn3c(NCc4ccco4)ccnc23)c1 was read as MITF primary 20, FBW7 activator 0, TEAD-YAP inh -44 and GPR151 activ 1.
For CC(C)CN1CCN(Cc2ccc3cccc(F)c3n2)CC1CCO (centres undefined) the results were MITF primary 6, FBW7 activator 0, TEAD-YAP inh -4 and GPR151 activ -1.
`O=C(N/N=C\c1ccccc1Cl)c1ccccc1O` gave MITF primary 1, FBW7 activator 0, TEAD-YAP inh -46 and GPR151 activ -2.
c1ccc(CN2CCC(NCc3cccnc3)CC2)cc1 was read as MITF primary 70*, FBW7 activator 0, TEAD-YAP inh -11, GPR151 activ -1, MITF inh conf 6 and AlphaScreen intf2 11.
O=C(c1cccc2ccccc12)N1CCN(Cc2cccnc2)CC1 was read as MITF primary 60*, FBW7 activator 0, TEAD-YAP inh -2, GPR151 activ 0, MITF inh conf 10 and AlphaScreen intf2 19.
`CCOc1ccc(CN2CCN(C(=O)c3cccc(F)c3)CC2)cc1` gave MITF primary 55*, FBW7 activator 0, TEAD-YAP inh 19, GPR151 activ 1, MITF inh conf 11 and AlphaScreen intf2 19.
For CCCCOC(=O)C1=C(C)NC(=O)NC1c1ccc(OCCC)cc1 (centres undefined) the results were MITF primary 5, FBW7 activator 0, TEAD-YAP inh 20 and GPR151 activ 0.
CC1CN(Cc2ccccc2Cl)CC(C)O1 (centres undefined) was read as MITF primary 80*, FBW7 activator 1, TEAD-YAP inh 3, GPR151 activ 0, MITF inh conf -2 and AlphaScreen intf2 6.
For NC(=O)c1sc2cc(F)ccc2c1Cl the results were MITF primary 13, FBW7 activator 1, TEAD-YAP inh -6 and GPR151 activ -1.
For O=C(CCc1ccccc1)NC(=S)Nc1ccc2c(c1)C(=O)OC2 the results were MITF primary 80*, FBW7 activator 0, TEAD-YAP inh 5, GPR151 activ 0, MITF inh conf 7 and AlphaScreen intf2 11.
For CCOc1cc(C#N)c(NC(=O)c2cc([N+](=O)[O-])ccc2N2CCOCC2)cc1OCC the results were MITF primary 67*, FBW7 activator 0, TEAD-YAP inh -10, GPR151 activ 0, MITF inh conf 15 and AlphaScreen intf2 8.
For COc1ccc(C(=O)Nc2ccccc2)cc1S(=O)(=O)Nc1cc(C)on1 the results were MITF primary 69*, FBW7 activator 0, TEAD-YAP inh -2, GPR151 activ 1, MITF inh conf 3 and AlphaScreen intf2 14.
For C=CCc1cc(OC)ccc1OCCNCCCOC the results were MITF primary 52*, FBW7 activator 0, TEAD-YAP inh 6, GPR151 activ -3, MITF inh conf 7 and AlphaScreen intf2 18.
Screening COc1cccc(NC(=O)CN(C)CC(=O)Nc2ccc(C)c(F)c2)c1 returned MITF primary 91*, FBW7 activator 0, TEAD-YAP inh 3, GPR151 activ 1, MITF inh conf 10 and AlphaScreen intf2 20.
`Fc1cccc(Nc2nc3nonc3nc2Nc2cccc(F)c2)c1` gave MITF primary -5, FBW7 activator 0, TEAD-YAP inh 24 and GPR151 activ 0.
For COC(=O)c1c(NC(=O)CCCOc2ccc(C)cc2)sc2c1CCCC2 the results were MITF primary 78*, FBW7 activator 0, TEAD-YAP inh 8, GPR151 activ 0, MITF inh conf 0 and AlphaScreen intf2 8.
